This note sets out measurements from the supplement of paper PMC12282887.

± gives the standard deviation of the averaged measurements.

This test relates to E. coli BW25113 marRABp lux reporter. The test can be described thus: promoter activity interaction Z-score (Lux/OD deviation from empty-vector control); higher = stronger promoter induction by the compound. As for the experimental part:
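E. coli BW25113 (wild type or ΔmarA/ΔsoxS/Δrob) carrying pTU175 luxCDABE promoter reporters was grown in LB in 384-well plates at 37°C with each of 94 compounds at 4 two-fold concentrations, in biological duplicates. Luminescence and OD600 were read every 30 min for 12 h and integrated as AUC over 8 h (0-8 h WT, 1-9 h mutants). Lux AUC was divided by OD AUC; the interaction score is the residual of a Huber robust fit of each promoter against the empty-vector control, then Z-transformed per promoter.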

As to `O=C(O)c1cn(C2CC2)c2cc(N3CCNCC3)c(F)cc2c1=O` [Ciprofloxacin], the “promoter activity interaction Z-score” value is -0.376 ± 0.019 (0.0012 µg/ml, genetic background: wild type); -0.0878 ± 0.24 (0.0012 µg/ml, genetic background: ΔmarA); -0.0711 ± 0.075 (0.0012 µg/ml, genetic background: Δrob); 0.251 ± 0.081 (0.0012 µg/ml, genetic background: ΔsoxS); -0.228 ± 0.28 (0.0025 µg/ml, genetic background: wild type); -0.253 ± 0.031 (0.0025 µg/ml, genetic background: ΔmarA). In addition, the “promoter activity interaction Z-score” value (0.0025 µg/ml, genetic background: Δrob) is -0.0459 ± 0.41; the “promoter activity interaction Z-score” value (0.0025 µg/ml, genetic background: ΔsoxS) was 0.188 ± 0.098; the “promoter activity interaction Z-score” value (0.005 µg/ml, genetic background: wild type) was -0.472 ± 0.005; the “promoter activity interaction Z-score” value (0.005 µg/ml, genetic background: ΔmarA) was -0.302 ± 0.12; the “promoter activity interaction Z-score” value (0.005 µg/ml, genetic background: Δrob) was -0.138 ± 0.072; the “promoter activity interaction Z-score” value (0.005 µg/ml, genetic background: ΔsoxS) is 0.0987 ± 0.0052. Also, the “promoter activity interaction Z-score” value runs as follows: (0.0099 µg/ml, genetic background: wild type) 2.5 ± 0.32; (0.0099 µg/ml, genetic background: ΔsoxS) 4.16.

Consider `O=C(/C=C/C=C/c1ccc2c(c1)OCO2)N1CCCCC1` [Piperine], for which the “promoter activity interaction Z-score” value (17.8 µg/ml, genetic background: wild type) was -0.274 ± 0.019; the “promoter activity interaction Z-score” value (17.8 µg/ml, genetic background: ΔmarA) was -0.301 ± 0.051; the “promoter activity interaction Z-score” value (17.8 µg/ml, genetic background: Δrob) is -0.434 ± 0.098; the “promoter activity interaction Z-score” value (17.8 µg/ml, genetic background: ΔsoxS) is -0.317 ± 0.29; the “promoter activity interaction Z-score” value (35.7 µg/ml, genetic background: wild type) is -0.476 ± 0.17; the “promoter activity interaction Z-score” value (35.7 µg/ml, genetic background: ΔmarA) was -0.752 ± 0.41. Besides, the “promoter activity interaction Z-score” value by setting is: (35.7 µg/ml, genetic background: Δrob) -0.43 ± 0.21; (35.7 µg/ml, genetic background: ΔsoxS) -0.378 ± 0.24; (71.3 µg/ml, genetic background: wild type) -0.335 ± 0.037; (71.3 µg/ml, genetic background: ΔmarA) -0.48 ± 0.25; (71.3 µg/ml, genetic background: Δrob) -0.399 ± 0.2; (71.3 µg/ml, genetic background: ΔsoxS) -0.463 ± 0.46. The “promoter activity interaction Z-score” value runs as follows: (142.7 µg/ml, genetic background: wild type) -0.425 ± 0.28; (142.7 µg/ml, genetic background: ΔmarA) -0.375 ± 0.13; (142.7 µg/ml, genetic background: Δrob) -0.33 ± 0.27; (142.7 µg/ml, genetic background: ΔsoxS) -0.0869 ± 0.48.
